PubChem BioAssay AID485313 (National Center for Advancing Translational Sciences (NCATS), 2010)
In all, about 320,000 compounds went through this assay and about 7,600 (2.4%) were called active. A call without a number means that no potency is given here. Not shown: some 3% with an inconclusive outcome. The sample holds actives, similar compounds and a random draw of the others, so the mix is not that of the screen. Values without a mark were called inactive. Calls follow the shape of the dose curve; as a rule, active = well fitted activation curve with a large enough effect; inconclusive = small, poorly fitted or top-dose-only effect; inactive = no such curve, though single readings can be large or run the other way.

Assay: qHTS Assay for NPC1 Promoter Activators; also: nearly all actives have a fitted effect of over 60% in size;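 as to activation: reporter is driven by a mutant NPC1 promoter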
Conditions: Huh7 NPC1 promoter luciferase reporter, 24 h; series mostly up to 9.22 µM
Outline: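 Compounds in DMSO were transferred onto Huh7 NPC1-luciferase reporter cells pre-incubated 2 h; after 24 h at 37 °C, Amplite reagent was dispensed and luminescence recorded 10 min later.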
Potency is read from the fitted curve at half-maximal effect.

Question: Which Potency does the source give for `O=C(NCCN1CCOCC1)c1cccc(S(=O)(=O)Nc2ccc(F)cc2)c1` here?
Answer: inactive

Question: For `CCC1(C)CC(=O)NC1=O` (stereo not drawn), which activation is on record?
Answer: 0.774% [at 46.1 µM]

Question: For `Cc1ccn(CCC(=O)N2c3ccccc3CC2C)n1` (stereo not drawn), which Potency is on record?
Answer: inactive

Question: For `O=C(CCNS(=O)(=O)c1ccc(Br)cc1)NCC1CCCO1` (stereo not drawn), which Potency is on record?
Answer: inactive

Question: Which Potency does the source give for `CN(CC(=O)Nc1cccc(F)c1)C(=O)CC1CCCC1` here?
Answer: inactive

Question: With `COc1cc(OC)cc(-c2nc(=S)n3ccsc3n2)c1` as the compound, how does the Potency read?
Answer: inactive

Question: Which Potency does the source give for `O=C(Nc1ccn(Cc2ccccc2)n1)c1cccc(F)c1` here?
Answer: 3980 nM (active)

Question: With `Cc1nn(Cc2ccccc2)c(C)c1C(=O)N1CCN(CC(=O)Nc2ccccc2Cl)CC1` as the compound, how does the Potency read?
Answer: inactive

Question: With `CC(C)(C)c1csc(NC2=NS(=O)(=O)c3ccccc32)n1` as the compound, how does the Potency read?
Answer: 1410 nM (active)

Question: Which Potency does the source give for `CC(=O)c1sc(N/N=C\c2ccc(C)cc2)nc1C` here?
Answer: 3550 nM (active)

Question: For `Cc1ccc(S(=O)(=O)NCC(=O)Nc2ccc3c(c2)OCCO3)cc1`, which Potency is on record?
Answer: inactive

Question: With `O=S(=O)(c1ccc(SCc2ccccc2)nc1)N1CCCCCC1` as the compound, how does the Potency read?
Answer: inactive

Question: For `CN(C)c1nc(-c2cccnc2)nc(-c2ccc(Cl)cc2)c1C#N`, which Potency is on record?
Answer: inactive

Question: For `CCc1ccccc1NC(=O)CSc1nnc(-c2ccncc2)o1`, which Potency is on record?
Answer: inactive

Question: Which Potency does the source give for `CS(=O)(=O)c1ccc2nc(NC(=O)C3CCCCC3)sc2c1` here?
Answer: inactive

Question: For `Cc1c(C)c(C)c(S(=O)(=O)N2CCC3(CC2)OCCO3)c(C)c1C`, which Potency is on record?
Answer: inactive

Question: Which Potency does the source give for `CNS(=O)(=O)c1cccc(C(=O)OCCCC(=O)c2ccccc2)c1` here?
Answer: inactive

Question: For `COc1ccc(C2=Nc3cc(C)ccc3OC2)cc1`, which Potency is on record?
Answer: 891 nM (active)

Question: With `Cc1cccc(NC(=O)c2cccnc2Cl)n1` as the compound, how does the Potency read?
Answer: inactive

Question: Which Potency does the source give for `CCOC(=O)c1sc(N)c(C#N)c1COC(=O)C1=COCCO1` here?
Answer: inactive

Question: For `CC1CCCC(C)N1C(=O)CSc1nnnn1C1CCCC1` (stereo not drawn), which Potency is on record?
Answer: inactive

Question: Which Potency does the source give for `O=C(NNC(=O)c1cccc(S(=O)(=O)Nc2ccc(Cl)cc2)c1)c1ccc(=O)[nH]c1` here?
Answer: inactive

Question: Which Potency does the source give for `Cc1ccc(N=C2NC(=O)c3cccc([N+](=O)[O-])c32)cc1` here?
Answer: inactive
